# Source: article PMC4336329 (PLoS ONE, 2015)
# In all, about 310,000 compounds went through this assay and about 14,000 (4.5%) showed an effect of 50% or more. The effect is printed as a negative number. The sample as a whole holds a higher share of strong results than the screen did.
# Target: human ether-à-go-go-related gene (hERG) potassium channel (human, UniProt Q12809)
# Assay: primary screen, population patch clamp on CHO cells stably expressing hERG; higher = less effect of the substance
# 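Also: peak tail current of the secondary pulse compared with the same well before compound.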
# Sequence of human ether-à-go-go-related gene (hERG) potassium channel (Q12809 whole entry, looked up): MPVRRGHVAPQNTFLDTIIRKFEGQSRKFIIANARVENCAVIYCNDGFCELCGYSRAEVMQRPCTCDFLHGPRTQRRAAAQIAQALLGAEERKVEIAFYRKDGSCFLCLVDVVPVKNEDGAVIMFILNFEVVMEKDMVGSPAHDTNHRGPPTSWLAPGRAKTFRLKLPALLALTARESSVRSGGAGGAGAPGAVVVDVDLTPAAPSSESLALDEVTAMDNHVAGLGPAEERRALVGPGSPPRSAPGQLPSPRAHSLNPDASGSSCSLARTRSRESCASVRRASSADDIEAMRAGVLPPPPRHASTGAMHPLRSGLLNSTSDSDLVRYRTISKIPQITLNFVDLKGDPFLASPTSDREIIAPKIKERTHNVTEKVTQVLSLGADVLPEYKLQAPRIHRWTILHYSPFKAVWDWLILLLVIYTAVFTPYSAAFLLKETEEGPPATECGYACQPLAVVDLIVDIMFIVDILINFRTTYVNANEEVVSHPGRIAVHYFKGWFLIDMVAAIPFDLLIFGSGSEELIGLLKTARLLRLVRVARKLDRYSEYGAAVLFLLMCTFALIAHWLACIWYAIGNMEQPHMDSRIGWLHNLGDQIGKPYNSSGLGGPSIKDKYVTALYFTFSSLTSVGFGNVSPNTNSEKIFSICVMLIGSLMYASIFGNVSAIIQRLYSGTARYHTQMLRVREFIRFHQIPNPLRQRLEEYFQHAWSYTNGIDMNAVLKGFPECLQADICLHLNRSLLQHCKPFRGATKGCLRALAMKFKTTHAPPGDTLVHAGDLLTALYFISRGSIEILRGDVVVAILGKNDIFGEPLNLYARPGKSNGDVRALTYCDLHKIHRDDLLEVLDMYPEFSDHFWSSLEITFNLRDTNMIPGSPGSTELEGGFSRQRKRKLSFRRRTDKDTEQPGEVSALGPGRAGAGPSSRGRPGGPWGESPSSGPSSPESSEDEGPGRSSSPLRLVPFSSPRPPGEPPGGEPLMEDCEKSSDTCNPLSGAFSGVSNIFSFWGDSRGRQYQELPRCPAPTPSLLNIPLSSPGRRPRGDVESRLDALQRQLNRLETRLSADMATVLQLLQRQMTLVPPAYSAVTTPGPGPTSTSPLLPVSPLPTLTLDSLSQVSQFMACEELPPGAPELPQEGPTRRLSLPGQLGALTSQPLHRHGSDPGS
row,SMILES,"hERG current change (%, negative = inhibition) at 10uM"
1,CCCCNC(=O)N1CCN(Cc2ccc(F)cc2)CC1,-11.3%
2,Cc1ccc(-c2c[n+](CC(=O)Nc3c(C)cccc3C)c3n2CCC3)cc1.[Cl-],14.1%
3,Cc1cccc(NC(=O)Nc2cccc(Oc3c(F)c(F)c(F)c(F)c3F)c2)c1,8.83%
4,Cc1ccc2[nH]c(=O)c(CN(Cc3ccccc3)Cc3nnnn3C3CCCC3)cc2c1,-6.83%
5,CCCCn1c(CCCNC(=O)c2ccco2)nc2ccccc21,-40.5%
6,Cc1cccc(NC(=O)c2nc[nH]c2C(=O)N2CCc3ccccc3C2)c1,5.13%
7,Cc1cccn2c(=O)c3cc(C(=O)NCCN4CCOCC4)n(C)c3nc12,-3.18%
8,O=C(CCN1CCN(c2ccc(F)cc2)CC1)Nc1ccc(F)cc1,-56.8%
9,CCCCCCn1c(CN2CCN(C)CC2)nc2c1c(=O)n(C)c(=O)n2C,-80.9%
10,CN1CCN(c2nc(-c3ccccc3)c3cc(Cl)ccc3n2)CC1,-48.1%
11,CCOC(=O)c1c(N)c2cc([N+](=O)[O-])ccc2n1C,18.1%
12,COc1cc(OC)c(CN2CCCN(C)CC2)cc1Br,18.1%
13,Cc1cc(Cl)ccc1NC(=O)CN1C(=O)NC2(CCCc3ccccc32)C1=O (stereo not drawn),-1.38%
14,CN(C)S(=O)(=O)c1cccc(COC(=O)CCNC(=O)c2ccc([N+](=O)[O-])cc2)c1,-55.2%
15,Cc1cc(C)cc(N2C(=O)CC(N3CCOCC3)C2=O)c1 (stereo not drawn),14.9%
16,Cc1cc(C)c(S(=O)(=O)NCc2ccc3c(c2)OCO3)cc1C,-6.86%
17,O=C(CN1C(=O)C2CC=CCC2C1=O)N1CCN(c2ccc([N+](=O)[O-])cc2)CC1 (stereo not drawn),-71.6%
18,CCCc1cc(NCCCO)n2c(nc3ccccc32)c1C#N,-16.6%
19,CCOC(=O)c1sc2nc(N3CCCC3)c3c(c2c1N)CC(C)(C)OC3,10.4%
20,CC1(C)NC(=O)N(CC(=O)N2CCN(c3cccc(C(F)(F)F)c3)CC2)C1=O,6.26%
21,CCOCCCNC(=O)CN1CCN(Cc2ccccc2C)C1=O,-5.69%

row,SMILES,"hERG current change (%, negative = inhibition) at 10uM"
1,COc1ccc(/C=N/Nc2ccc(C(F)(F)F)cc2[N+](=O)[O-])cc1,5.35%
2,COc1ccc(NC(=O)CNc2cc(C)ccc2C)cc1S(=O)(=O)N1CCOCC1,-8.85%
3,CCC(C)[C@H](NC(=O)N1CCCCCC1)C(=O)OC (stereo partly drawn),5.25%
4,O=C(O)c1cc(S(=O)(=O)NC2CCCc3ccccc32)ccc1O (stereo not drawn),13.5%
5,Cn1c(SCC(=O)NC2CC2)nnc1C(F)(F)F,-1.32%
6,Cc1cc(N/N=C/c2ccc(O)cc2)c2cccc(C)c2n1,-51.6%
7,O=C(CN1CCN(C(=O)c2cncn2-c2ccccc2)CC1)Nc1ccccc1Cl,-77.3%
8,CC(C)CCNC(=O)[C@H](CSCc1ccccc1)N1Cc2ccccc2C1=O,-61%
9,CC(C)(C)c1ccc(C(=O)NNC(=O)c2ccncc2)cc1,15.5%
10,Cc1nc(N=C(N)N)nc2ccccc12,23.6%
11,Cc1cc(C)cc(NC(=O)c2ccc(S(=O)(=O)C(F)F)cc2)c1,-29.7%
12,COc1ccc2cc3cc(C(=O)N4CCN(c5ccccc5)CC4)oc3nc2c1,13.2%
13,CN1CCc2c(sc(NC(=O)C3CCCCC3)c2C(N)=O)C1.Cl,2.22%
14,COC(=O)c1ccc(CSc2ccc3nnc(-c4ccccc4)n3n2)o1,-53.5%
15,CC1Sc2ccc(S(=O)(=O)N3CCC(C(=O)NCc4ccc(Cl)cc4)CC3)cc2NC1=O (stereo not drawn),-5.58%
16,C[n+]1c(-c2ccccc2)cc(-c2ccc(O)cc2)cc1-c1ccccc1.[O-][Cl+3]([O-])([O-])[O-],-61.4%
17,CCOC(=O)c1c(C)[nH]c(C)c1S(=O)(=O)NC(CC)CN1CCOCC1 (stereo not drawn),7.32%
18,Cc1cc(C)cc(OCC(=O)OCC(=O)c2c(N)n(C)c(=O)n(C)c2=O)c1,-5.06%
19,CCOC(=O)Cn1nnnc1CN(Cc1ccccc1)Cc1cc2cc(CC)ccc2[nH]c1=O,-11.2%
20,C=CCn1c(SCC(=O)O)nnc1-c1cccs1,0.617%
21,CC(=O)NCC(O)c1ccc([N+](=O)[O-])cc1 (stereo not drawn),13.6%
